# Compounds with a hit are over-represented: about 3.7% of the library has one in this group of screens.
# GPR32 ag = activates human resolvin D1 receptor GPR32; 2.5% of 48,000 active; AID 1346428; CHO-K1 GPR32 beta-arrestin PathHunter luminescence, 90 min; zero percent set by DMSO-only wells; O75388; activation, % at 76.9 µM;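 active means activation of at least 60% and not above a set upper limit, about 1 call in 100 departs from these limits; inconclusive means activation of 40% to 60%, or above that upper limit; inactive means activation under 40%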
# Target sequence (O75388 whole entry, looked up): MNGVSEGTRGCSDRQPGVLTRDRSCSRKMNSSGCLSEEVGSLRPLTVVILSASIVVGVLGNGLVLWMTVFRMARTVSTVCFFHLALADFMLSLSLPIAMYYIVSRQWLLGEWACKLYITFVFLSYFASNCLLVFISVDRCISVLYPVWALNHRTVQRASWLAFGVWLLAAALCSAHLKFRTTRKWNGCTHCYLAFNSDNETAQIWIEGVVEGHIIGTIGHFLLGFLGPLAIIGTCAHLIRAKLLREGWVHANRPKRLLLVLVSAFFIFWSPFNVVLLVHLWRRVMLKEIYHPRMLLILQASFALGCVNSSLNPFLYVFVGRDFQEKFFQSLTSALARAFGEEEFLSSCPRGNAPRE
#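 Beta-arrestin recruitment read-out: luminescence from complemented beta-Gal in CHO-K1 GPR32 PathHunter cells, measured 1 h after detection reagent at ambient temperature following 90 min compound exposure at 37 °C; DMSO served as basal (EC0) control.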
# HTT-AS act = HTT-AS promoter activation. 0.24% of 48,000 active. HEK293 HTT-AS promoter firefly luciferase reporter, 24 h; response scale: percent change from vehicle, -100% = no light. Potency, µM (series often up to 57.5 µM), most hits filed as activators; further: nearly all actives have a fitted effect of over 55% in size
#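 Luminescence was read after Dual-Glo reagent and a 10 min room-temperature incubation. Values were normalized to vehicle (0% activity) and zero RLU (-100% activity). Reporter HEK293 cells had been exposed to compounds (up to 57.5 uM final) for 24 h.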
# FH mod = Identification of activators of human fumarate hydratase by quantitative high-throughput screening; Fumarate hydratase, mitochondrial (Homo sapiens), P07954; FH coupled MDH/diaphorase resazurin fluorescence, 15 min; Potency, µM (titrated, usually from 79.9 µM), most hits filed as inhibitors; 0.22% of 54,000 active; further: the screen sought activators but most active calls are inhibition curves; nearly all actives have a fitted effect of over 45% in size
# B2AR arrestin ag = agonists recruiting beta-arrestin to human beta2-adrenergic receptor | Potency, µM (series often up to 46.1 µM), most hits filed as activators | P07550 | 44,000 tested, under 10 active | HTLA Tango cells, beta-arrestin recruitment, luciferase luminescence, 18 h
#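 Luminescence read-out: arrestin recruitment to recombinant beta2-AR releases tTA, inducing luciferase. Cells exposed 18 hr at 37 degrees C to up to 46 microM compound; %Activity from corrected signal, concentration-response curves classified by r2, magnitude and efficacy.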
# GALC G270D up = galactocerebrosidase G270D activity enhancement, cell-based. P54803. 145M-Twi-hGALC-G270D cells (Twitcher mouse brain line with human GALC G270D), HMU-beta-Gal fluorescence, 48 h. Potency, µM (series often up to 57.5 µM), usual class: activators. 0.1% of 45,000 active. AID 1159614; further: nearly all actives have a fitted effect of over 65% in size
#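 Mutant human GALC (G270D), stably expressed in a Twitcher mouse brain cell line lacking endogenous GALC, is measured in live-treated cells via 6-hexadecanoylamino-4-methylumbelliferyl-β-galactoside hydrolysis (0.1 mM final, pH 5.2) with fluorescent detection.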
# HTT prom inh = HTT promoter inhibition; AID 1508623; Potency, µM (highest dose often 57.5 µM), most hits filed as inhibitors; HEK293 HTT promoter firefly luciferase reporter, 24 h; 0.93% of 48,000 active; further: nearly all actives have a fitted effect of over 50% in size
#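 Firefly luciferase readout (Dual-Glo, 10 min RT) after 24 h, 37 °C compound exposure (final up to 57.5 uM) of HEK293 reporter cells cultured 24 h beforehand; PTC124 at 50 uM final as control inhibitor; activity scaled vehicle 0%, zero RLU -100%.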
# A number is an active result; . = inactive; ? = inconclusive; / = no result shown; ! = not active in a repeat; [ ] = remark or other dose. Unless noted, the call rests on the fitted dose curve; in most records, active means well fitted curve in the direction sought with a large enough effect; inconclusive means small, poorly fitted or top-dose-only effect, or another doubt; inactive means no such curve, though single readings can be large; an effect the other way counts as inactive or inconclusive.
SMILES,GPR32 ag,HTT-AS act,FH mod,B2AR arrestin ag,GALC G270D up,HTT prom inh
CC1CC=C2C1CC1(O)C(=O)CC2(C)C1(C)CO (stereo unspecified),/,/,.,/,/,/
CN1C(=O)C(C)(C)c2cc(S(=O)(=O)N3CCCC3C(=O)Nc3ccc(F)cc3)ccc21 (stereo unspecified),.,.,.,.,.,?
CC1=C(C(=O)Nc2ccc(Cl)cc2)C(c2ccccc2)n2ncc(C(=O)Nc3ccccc3)c2N1 (stereo unspecified),.,.,.,.,.,25µM
CCOc1ccc(-c2oc3ccccc3c(=O)c2O)cc1OCC,.,?,.,?,?,.
CC(=O)c1ccc(NC(=O)C2CCC(CNS(=O)(=O)c3cccs3)CC2)cc1 (stereo unspecified),107.7,.,.,.,.,.
CSc1nn(Cc2cccc(Cl)c2)c(N(C(C)=O)C(C)=O)c1S(=O)(=O)c1ccccc1,76,.,.,.,.,?
Cc1oc(-c2cccc(Cl)c2)nc1CN1CCCC(C(=O)NCc2ccc(F)cc2)C1 (stereo unspecified),70,.,.,.,.,.
O=C(Nc1ccc(OC(F)(F)F)cc1)c1noc2c1CCCC2,.,1.1µM,.,.,.,.
CC(C)c1ccc(-c2cc(=O)c3ccccc3o2)cc1,/,/,.,/,/,/
NS(=O)(=O)c1ccc(CCNC(=O)c2nc(SCc3ccccc3F)ncc2Cl)cc1,83,.,.,.,.,?
O=C(O)[C@H](Cc1ccccc1)Oc1ccc(-c2ccccc2)cc1,/,/,.,/,/,/
COc1ccc(C)c2sc(N3CCN(C(=O)c4ccco4)CC3)nc12,86,.,.,.,.,.
OCCN1CCN(CC/C=C2/c3ccccc3Sc3ccc(C(F)(F)F)cc32)CC1,62!,.,?,/,.,.
O=S(=O)(Nc1nc2n(n1)C(c1ccc(F)cc1)C=C(c1ccccc1)N2)c1ccccc1 (stereo unspecified),96,.,.,.,.,.
COc1ccc2nccc(C(=O)CC[C@@H]3CCN(CC#Cc4cc(F)cc(F)c4F)C[C@@H]3C(=O)O)c2c1,/,/,.,/,/,/
COc1ccccc1N1CCN(S(=O)(=O)c2cc(C(=O)Nc3ccc(Oc4ccccc4)cc3)ccc2F)CC1,.,.,.,.,.,1.4µM
CCN(CC)CCOc1ccccc1C(=O)CCc1ccccc1,107,.,.,/,.,.
CC(C)NCC(O)c1ccc(O)c(O)c1 (stereo unspecified),.,.,.,/,.,.
C#Cc1cccc(Nc2ncnc3cc4c(cc23)OCCOCCOCCO4)c1,/,/,.,/,/,/
N#Cc1c(Oc2ccc(F)c(NC(=O)Cc3cccc(C(F)(F)F)c3)c2)ccc2nc(NC(=O)C3CC3)sc12,/,/,.,/,/,/
N#Cc1cccc(-c2c[nH]c3ncnc(N4CCOCC4)c23)c1,/,/,.,/,/,/
CCc1ccc(CNC(=O)CSc2cc(=O)n(CC)c3ccccc23)cc1,61,.,.,.,.,.
Cc1ccc(NC(=O)/C(C#N)=C\c2ccc(-c3ccc(Cl)cc3)o2)c(C)c1,.,.,.,?,.,.
CC(C)(C)c1ccc(OCCSc2nc(-c3cccs3)nc3cc(=O)[nH]n23)cc1,68,/,/,.,/,/
Cc1cccc(N2CCN(S(=O)(=O)c3cc(C(=O)Nc4ccc(Oc5ccccc5)cc4)ccc3F)CC2C)c1 (stereo unspecified),.,.,.,.,.,1µM
SMILES,GPR32 ag,HTT-AS act,FH mod,B2AR arrestin ag,GALC G270D up,HTT prom inh
CC(=O)N1c2ccc(S(=O)(=O)NCC3CCC(C(=O)Nc4ccc(F)cc4)CC3)cc2CC1C (stereo unspecified),68,.,.,.,.,?
CC1OC(O[C@H]2CC[C@@]3(C)C(CC[C@]4(C)C3CC=C3C5CC(C)(C)CC[C@]5(C(=O)OC5OC(CO)C(OC6OCC(OC7OCC(O)C(O)C7O)C(O)C6O)C(O)C5O)CC[C@]34C)C2(C)C)C(O)C(O)C1OC1OC(CO)C(O)C(OC2OC(CO)C(O)C(O)C2O)C1O (stereo partly specified),/,/,.[13.5 µM],/,/,/
O=C(NCC1(N2CCN(c3ccccc3)CC2)CCOCC1)c1cccnc1Sc1ccccc1,/,/,.,/,/,/
CCN(Cc1ccccc1)S(=O)(=O)c1cc(C(=O)Nc2cc(Cl)cc(Cl)c2)ccc1F,.,.,.,.,.,25µM
CC(=O)Nc1cc(-c2ccccc2)nn1Cc1cccc(Cl)c1,.,.,.,.,.,.
CCN1CCN(c2ncnc3c2cnn3-c2ccc(C)c(Cl)c2)CC1,.,?,.,.,.,.
C[C@@H]1CCCN1CCc1cc2cc(-c3ccc(C#N)cc3)ccc2o1,/,/,.,/,/,/
CN(C)CC1CCn2cc(c3ccccc32)C2=C(C(=O)NC2=O)c2cn(c3ccccc23)CCO1 (stereo unspecified),/,/,.,/,/,/
CC1=C2C(=O)C=C(CO)C2C2OC(=O)C(CS(=O)(=O)O)C2C(OC(=O)Cc2ccc(O)cc2)C1 (stereo unspecified),/,/,.,/,/,/
COc1ccc(CCNC(=O)C(=O)NCC(c2cccs2)S(=O)(=O)c2ccc(F)cc2)cc1 (stereo unspecified),85,.,.,.,.,?
Cc1ccc(S(=O)(=O)Nc2nc3n(n2)C(c2ccccc2Cl)C=C(c2ccccc2)N3)cc1 (stereo unspecified),?,.,.,.,.,.
CCN(CCCNC(=O)c1cc2c(=O)n(C)c3ccccc3c2s1)c1ccccc1,70,.,.,.,.,.
Cc1ccc(Cl)cc1NC(=O)CSc1nc(C)c(C)c(C)c1C#N,115,.,.,.,.,.
